The list is not random: actives were taken first. Their share in the collection is about 3%.
SENP8 block-1 – SENP8 protease inhibitors, primary screen, biochemical, luminescence; inhibition, % at 10 µM; 330,000 compounds, 1.2% hits; Sentrin-specific protease 8 (Homo sapiens), Q96LD8; AID 2540, 2010; purified SENP8, Z-RLRGG-aminoluciferin cleavage; in the data active = inhibition above about 50%
Target sequence (Q96LD8 whole entry, looked up): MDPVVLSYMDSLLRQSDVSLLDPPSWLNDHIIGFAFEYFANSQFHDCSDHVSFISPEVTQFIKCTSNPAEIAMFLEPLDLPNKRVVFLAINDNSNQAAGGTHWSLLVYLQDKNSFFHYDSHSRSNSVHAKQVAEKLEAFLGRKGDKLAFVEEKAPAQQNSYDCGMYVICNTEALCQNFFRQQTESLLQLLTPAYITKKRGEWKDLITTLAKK
SENP7 block – SENP7 protease inhibitors, primary screen, biochemical, luminescence, uHTS. Sentrin-specific protease 7 (Homo sapiens), Q9BQF6. 330,000 compounds, 1.5% hits. inhibition, % at 5 µM. recombinant SENP7, Z-RLRGG-aminoluciferin luminescence, 40 min. AID 434973, 2010;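 active = inhibition above about 50% at the single test dose, limit read from the data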;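 also: plate controls were DMSO with enzyme for no effect and no enzyme buffer wells for full effect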
Target sequence (Q9BQF6 706-1050 limits assumed): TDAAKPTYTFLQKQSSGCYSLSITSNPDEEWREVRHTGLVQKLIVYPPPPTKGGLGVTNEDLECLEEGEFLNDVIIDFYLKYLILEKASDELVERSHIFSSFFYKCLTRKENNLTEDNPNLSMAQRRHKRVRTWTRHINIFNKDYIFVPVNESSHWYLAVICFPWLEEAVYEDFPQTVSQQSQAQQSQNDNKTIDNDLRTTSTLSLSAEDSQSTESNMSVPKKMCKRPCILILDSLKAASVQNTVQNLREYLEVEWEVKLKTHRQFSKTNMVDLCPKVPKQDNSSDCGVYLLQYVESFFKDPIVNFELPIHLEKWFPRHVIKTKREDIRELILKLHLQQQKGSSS
SENP8 block-2 – human SENP8 protease inhibitors, primary screen, biochemical, fluorescence, Nedd8 protein substrate, uHTS | recombinant SENP8 | inhibition, % at 20 µM | Sentrin-specific protease 8 (Homo sapiens), Q96LD8 | AID 602440, 2012 | 360,000 compounds, 0.64% hits; in the data active = inhibition mostly above about 40%, no sharp cut-off; inactive = mostly below about 27%
TRAIL sens C8 – viability loss with TRAIL in NB7+C8 cells, primary screen, TRAIL sensitizer project, cell-based, ATPlite luminescence. inhibition (viability loss, TRAIL sensitization), % at 10 µM. 360,000 compounds, 1% hits. AID 624354, 2012;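 active = compounds causing at least 50% loss of cell viability in the single-dose screen, relative to plate controls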
SENP6 inh – SENP6 protease inhibitors, primary screen, biochemical, luminescence, uHTS. Recombinant SENP6 catalytic domain, aminoluciferin luminescence. inhibition, % at 10 µM. 330,000 compounds, 1.8% hits. AID 2599, 2010;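 active = inhibition above about 50% at the single tested dose, limit read from the data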;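 also: plate controls were DMSO wells with enzyme for no effect and DMSO wells lacking enzyme for full effect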
PPC-1+TRAIL kill – compounds killing PPC-1 cancer cells with TRAIL present, primary screen, TRAIL potentiator project, ATPLite luminescence, uHTS; PPC-1 cells + TRAIL, ATPLite viability luminescence; cell killing (% activity), % at 4 µM or 5 µM; 220,000 compounds, 0.41% hits;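 active = cell killing above 50% in the first pass at 4 µM, then a duplicate retest at 5 µM averaging 50% or more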;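 also: plate controls were cells with TRAIL plus DMSO for no effect and medium-only wells lacking cells for full effect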
* hit, by the source's call; i = inactive; nt = no result given.

SMILES | SENP8 block-1 | SENP7 block | SENP8 block-2 | TRAIL sens C8 | SENP6 inh | PPC-1+TRAIL kill
O=C(N/N=C/c1cc(Br)ccc1O)c1ccncc1 | -2 | 6 | 18 | 3 | 11 | 32
COCCn1c(C)cc(C(=O)COC(=O)C2CC(=O)N(CCc3ccc(OC)c(OC)c3)C2)c1C (stereo unspecified) | -2 | -2 | 8 | 7 | -6 | nt
Cc1ccc(NC(=O)c2ccc3c(c2)CCN3S(C)(=O)=O)c(C)c1 | -4 | -1 | 21 | -7 | 15 | nt
COc1ccc(OCC(=O)N/N=C(\C)c2cc3ccccc3o2)cc1 | 4 | 2 | 3 | 64* | -7 | 40
CC1Cc2ccccc2N1C(=O)COC(=O)c1ccco1 (stereo unspecified) | nt | nt | 6 | -9 | nt | nt
COCc1cc(C)nc(SCc2nc3ccccc3c(=O)[nH]2)c1C#N | -3 | 5 | -397 | 3 | -11 | -5
CCCCn1c(SCC(=O)OCC)nc2c(sc(=S)n2-c2ccccc2OC)c1=O | 3 | 14 | 16 | -5 | -15 | nt
Cc1cc(C(=O)Nc2cnc3ccccc3c2)ccc1[N+](=O)[O-] | -28 | 9 | 21 | 10 | -18 | 0
Clc1ccc2[nH]c(-c3ccccc3)cc2c1 | 62* | 60* | -372 | 0 | 70* | 8
CN(CC(=O)Nc1ccc(Cl)cc1F)C1CCS(=O)(=O)C1 (stereo unspecified) | 5 | -4 | 11 | -8 | -7 | nt
CCOc1ccc2nc(N3C(=O)CNC3=S)sc2c1 | 20 | 26 | 1 | 59* | 39 | 42
O=C(COC(=O)c1ccc([N+](=O)[O-])o1)NC1CCCC1 | 5 | 4 | 40* | -13 | 13 | nt
COC(=O)Nc1nnc(-c2ccccc2OC)s1 | 33 | 67* | -168 | 18 | 42 | 23
CCc1cc2c(CN3CCN(CCO)CC3)cc(=O)oc2cc1O | -4 | 6 | -252 | -18 | -11 | 52*
C/C(=N\NC(=O)c1cccnc1)c1ccc(Br)cc1 | 4 | 6 | 5 | -2 | -3 | nt
COc1ccc(/C=C2\COc3ccccc3C2=O)c(OC)c1 | -37 | -27 | -7 | 0 | 3 | nt
Cc1cc(/C=C2\C(=O)NN(c3ccccc3)C2=O)c(C)n1-c1ccccc1O | 19 | 34 | 53* | 3 | 8 | 28
CCN(CC(=O)Nc1c(F)cccc1F)C(=O)C1COc2ccccc2O1 (stereo unspecified) | -8 | 6 | 6 | 10 | 3 | nt
C#CCN(C[C@@H]1[C@@H](OC(=O)NCc2ccccc2F)[C@@H](OC(=O)NCc2ccccc2F)Cn2c(=O)ccc(=O)n21)S(=O)(=O)c1ccc(C)cc1 | nt | nt | -8 | 81* | nt | nt
Cc1ccc(Cl)cc1Nc1nc(-c2sc(NC(=O)c3cccc(Cl)c3)nc2C)cs1 | 56* | -3 | nt | nt | 66* | 13
c1csc(-c2nc3ccccc3s2)c1 | 78* | 80* | -447 | 0 | 86* | -4
COc1ccc(N(CCC(=O)Nc2ccccc2F)S(=O)(=O)c2ccc(C)cc2C)cc1 | 0 | 3 | 15 | -5 | 4 | nt
COc1ccc(-c2cc(=O)c3c(O)c(OC)c(OC)c(OC)c3o2)cc1 | nt | nt | 19 | 1 | nt | nt
CCNC(=S)NNC(=S)NCc1ccccc1 | -3 | 5 | 5 | -5 | -7 | 36
CN1C2C=C3C(C#N)=C(N)C(C#N)(C#N)[C@H](c4c(F)cccc4F)[C@H]3C1CC2 (stereo partly specified) | -9 | 1 | -98 | 0 | -8 | -26
SMILES | SENP8 block-1 | SENP7 block | SENP8 block-2 | TRAIL sens C8 | SENP6 inh | PPC-1+TRAIL kill
COc1cc2c(cc1NC(=O)c1cccc([N+](=O)[O-])c1)oc1ccccc12 | -3 | -7 | 22 | 50* | -10 | 18
CC(C)c1ccc(Nc2nnc(SCC(=O)NCC3CCCO3)s2)cc1 (stereo unspecified) | -1 | 6 | 9 | 39 | -6 | nt
CC(=O)Oc1ccc(/C=N\NC(=O)c2cc3c(ccc4ccccc43)o2)cc1 | 10 | -4 | -300 | 64* | 8 | nt
CCc1c(C(=O)NNC(=O)Nc2ccc3c(c2)OCO3)csc1C | 1 | -7 | -2 | -20 | 0 | nt
O=C(NNc1nc2c(F)cccc2s1)c1cc(=O)c2ccccc2o1 | 94* | 74* | 23 | 16 | 98* | 12
COc1cc(OC)cc(C(=O)O/N=C(\N)c2ccccn2)c1 | -2 | -2 | 8 | 31 | -4 | 10
Cc1c(NC(=O)COC(=O)c2cc(-c3ccc(-c4ccccc4)cc3)nc3ccccc23)c(=O)n(-c2ccccc2)n1C | nt | nt | -398 | 87* | nt | 81*
NC(=O)c1ccsc1NC(=O)COC(=O)c1cccnc1Cl | -5 | 9 | 1 | -5 | -11 | nt
CCOC(=O)N1CCC(NC(=O)CS(=O)Cc2nc(-c3ccc(C)cc3)oc2C)CC1 (stereo unspecified) | 2 | -2 | 2 | 12 | -3 | nt
CNc1nnc(-c2ccc(N(C)C)cc2)s1 | 14 | -9 | -299 | 73* | 29 | 60*
Cc1ccc(C2CC(c3ccco3)n3ncnc3N2)cc1 (stereo unspecified) | -3 | -6 | -17 | -6 | -6 | 28
COc1ccc2c(c1)OC/C(=C/c1cccs1)C2=O | 89* | 96* | -6 | 41 | 94* | 30
O=C(CCl)Nc1cccc(Oc2ccccc2)c1 | -14 | -9 | 23 | 87* | -11 | 5
CCN(CC)S(=O)(=O)c1ccc(C(=O)NCC(=O)NCCCc2ccccc2)cc1 | 3 | 1 | 0 | -6 | -9 | nt
O=C1c2ccccc2-c2onc3c(N4CCN(CCO)CC4)cc(N4CCN(C(=O)c5ccco5)CC4)c1c23 | 11 | 16 | 75* | 20 | 20 | nt
O=C(Cn1ncc(Cl)c(Cl)c1=O)c1ccc(Cl)cc1 | nt | nt | 18 | 95* | nt | 10
O=[N+]([O-])c1ccc2nc(-c3cccnc3)[nH]c2c1 | 24 | 7 | 9 | -19 | 42 | nt
CCC(=O)Nc1cc(SCCO)cc([N+](=O)[O-])c1 | -7 | -9 | 8 | -12 | 6 | 15
CCOc1cc(C(=O)O/N=C(\N)c2ccccn2)cc(OCC)c1OCC | -3 | -8 | 6 | 61* | 1 | nt
Oc1ccc(/C=N/NC(=S)Nc2cccnc2)c(O)c1 | 9 | 3 | -97 | 80* | 14 | 28
COc1ccc(/C=N/Nc2cc(C)nc3ccc(OC)cc23)c(OC)c1 | -13 | -4 | -284 | 89* | 2 | nt
COn1c(SC2CCCCC2)nc2ccccc2c1=O | -7 | -4 | 1 | 67* | -31 | -7
